# The full list was thinned out, with hits kept by preference.
# Pf Dd2 growth = Plasmodium falciparum Dd2 growth inhibition; P. falciparum Dd2 growth, SYBR Green, 72 h; Potency, µM (titrated, usually from 28.9 µM), for the others: at the highest dose activity, negative = inhibition, most hits filed as inhibitors; actives 4.3% (n = 120,000); active means well fitted inhibition curve with a large enough effect;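 further: plate controls were DMSO vehicle for no effect and reference drug for full effect; nearly all actives have a fitted effect of over 65% in size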
#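 Infected erythrocytes (Dd2, 0.3% parasitemia, 2.5% hematocrit final) are added to compound in RPMI-1640/Albumax II medium, grown 72 h at 37C in low oxygen, then lysed with saponin/Triton-X containing SYBR Green and read by fluorescence.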
# * = called active by the depositor; i = inactive; [ ] = another dose, or the depositor's remark. Potency means the concentration at half of the fitted maximal effect.
SMILES,Pf Dd2 growth
COCCN1CCNc2nc(CN(C)Cc3ccccc3)n(Cc3ccccc3)c2C1=O,-1%[44.1 µM]
CN1CC2(CCCN(CC3CC3)C2)c2cc(C(=O)NCCc3ccccc3)ccc21 (stereo not given),3.2µM*
O=C1Nc2ccccc2CC12CCN(Cc1ccncc1)CC2,i
COc1ccc(CN2C[C@H]3CN(S(=O)(=O)c4ccc(C)cc4)CCN3C2=O)cc1,-15%[44.1 µM]
Cc1cccc(C)c1NC(=O)C1CCCN1S(=O)(=O)c1cccc2nsnc12 (stereo not given),i
O=C(Cn1ccn2nc(-c3ccc(F)cc3)c(CO)c2c1=O)NCc1ccc(F)cc1Cl,-8%
O=C(Cc1ccc(Cl)cc1)N1C[C@@H](CO)[C@H](c2ccncc2)C1,-8%
COc1cc(OC)cc(-c2cc3nc(C)c(CCC(=O)Nc4ccc(C(C)=O)cc4)c(C)n3n2)c1,i
CCOc1ccc(-c2cc3nc(C4CCN(C(=O)OC(C)(C)C)CC4)c(C(=O)Nc4cccc(Cl)c4C)cn3n2)cc1,5µM*
CCc1nc(-c2c3n(c(=O)n(Cc4ccc(OC(F)(F)F)cc4)c2=O)CCCC3)no1,-9%
COc1ccc2c(c1)CN(C(=O)c1cccc(C#N)c1)CC[C@H]1COC(=O)N21,-2%[44.1 µM]
CSc1cccc(NC(=O)O[C@@H]2CC[C@]3(C)C(CC[C@@H](O)[C@H]3CC(=O)N3CCCC3)[C@]2(C)CO)c1 (stereo not given in full),5µM*
CC1=C[C@@H](CNC(=O)CN(C)C)[C@H](C(C)C)C[C@H]1Cc1nc2ccc(Cl)cc2[nH]1,6.3µM*
C#CCN(C)C[C@@H]1C=C(C)[C@H](Cc2nnc(-c3ccc(C)cc3)o2)C[C@H]1C(C)C,-11%[44.1 µM]
Cc1cc(C)c(NC(=O)Cn2c(=O)n(Cc3ccc(C(=O)NCc4ccc5c(c4)OCO5)cc3)c(=O)c3ccccc32)c(C)c1,i
COc1cccc([S+](=O)([O-])N2CCC3(C2)C(=NC2CCCC2)NC(=O)N3c2cccnc2)c1 (stereo not given),2%
NCc1ccccc1-c1cc(F)cc(F)c1,13µM*
O=C1CCN(S(=O)(=O)c2ccccc2)CCCN(S(=O)(=O)c2ccc3c(c2)CCC3)CCN1,3.5µM*
COc1ccccc1C(=O)N[C@@H]1CN(Cc2ccncc2)C[C@H]1CN(C)C,-21%
CSCC(=O)N1CC[C@H](NC(=O)NC2CCCCC2)[C@H]1C(=O)N1CCC[C@@H]1C(N)=O,32%
CC(C)(C)c1ccc(-c2cc(C[C@H]3CNCC[C@H]3CC(=O)NCCN3CCOCC3)no2)cc1,10µM*
CC1=C(C(=O)Nc2ccccc2C)C(c2ccc[nH]2)n2ncnc2N1 (stereo not given),-1%
CC(=O)Nc1ccc(CN2CCC3(CC2)CC(=O)c2ccccc2O3)cc1,i
CCc1ccc(CNC(=O)Cn2c(-c3cccs3)cc3cc(F)ccc32)cc1,19%
CNC(=O)c1cc(S(=O)(=O)N2CCn3nc(CO)cc3C2)cs1,-13%
SMILES,Pf Dd2 growth
Cc1cc(F)ccc1NC(=O)c1cnc2c(c1)N(C(=O)CCc1ccccc1)CCC2,i
Cc1ccsc1CN1CCCCCCNC(=O)CC1c1ccccc1 (stereo not given),13µM*
CC1=C[C@@H](CNCc2ccccc2O)[C@H](C(C)C)C[C@H]1Cc1nc2c(C)cccc2[nH]1,-25%[44.1 µM]
Cc1ccc(CNC(=O)COCc2cc(-c3cccs3)on2)cc1,17%
COc1cccc(-c2cc(-c3ccccc3)nc3c(C)noc23)c1,14µM*
Cc1ccccc1NS(=O)(=O)c1ccc2c(c1)NC(=O)CCS2,-8%
O=C1CCC2(CCCO2)CCN1Cc1cccc(C(F)(F)F)c1 (stereo not given),-15%
CN1CC(=O)N2CCN(Cc3nn(C)c4cccc(Cl)c34)CC2C1=O (stereo not given),0%
CCN(CC)c1cc(CCC(=O)N2CCN(c3ccc(Cl)cc3)CC2)ccn1,8.9µM*
CCOc1ccc(C2NC(=O)N(CCOC)C3=C2C(=O)OC3)cc1 (stereo not given),-14%
Cc1nc(-c2ccc(OC3CCN(C(=O)NCC(C)C)C3)cc2)no1 (stereo not given),i[5.79 µM]
COCCOC1CCOC2(CCN(C(=O)Nc3ccccc3)CC2)C1 (stereo not given),-23%
COc1ncccc1-c1cnc2[nH]cc(CC(=O)Nc3cccc(Cl)c3)c2c1,i
Cc1ccc(C)c(Cn2c(=O)c3c(nc4n3CCN4c3ccc(F)cc3)n(C)c2=O)c1,-7%
O=C(C1CCCC1)N1CCc2nc(-c3ccccc3)nc(-c3ccc(Cl)cc3)c2C1,4µM*
CCc1ccc(NS(=O)(=O)c2c(C)nc3sc(CC)nn3c2=O)cc1,-22%
O=C1NCCCCCCN(Cc2ccncc2)[C@@H]2CN(Cc3ccccn3)CC[C@@H]12,i
Cc1ccc(Cn2cnc3nc4c(cc3c2=O)CCCC4)cc1,-24%
Cc1cc2oc(=O)c(CC(=O)O)c(C)c2c2occ(-c3ccccc3)c12,-14%
Cc1ccc(SCC(=O)Nc2ccc3oc(-c4cccc(C)c4)nc3c2)cc1,-4%
COc1ccc(Cc2nc3nccc(-c4ccc5c(c4)OCCCO5)n3n2)cc1,-7%
O=C(c1ccccc1F)N1CCC2(CC1)COc1ccccc1NC2=O,5%
Cc1ccc(-n2c(C3CCN(C(=O)Cc4ccccc4Cl)CC3)n[nH]c2=O)cc1,-17%
Cc1ccc(C)c(N2CCN(C(=O)CSCc3ccccc3Cl)CC2)c1,35%
OC[C@@H]1O[C@H](CNC2CCOCC2)[C@H](N2CCN(c3ncccn3)CC2)[C@@H]1O,39%
SMILES,Pf Dd2 growth
OCc1cccc(-c2ccc3ncc(Nc4cccc(C(F)(F)F)c4)n3n2)c1,-20%[44.1 µM]
CC1Oc2ccc(NC(=O)c3ccc4c(c3)OCO4)cc2CN(Cc2ccccc2)C1=O (stereo not given),-21%
CCOC(=O)CCc1c(C)nc2c(c(C)nn2-c2ccc(C)cc2)c1C,15%
O=S(=O)(c1ccccc1)N1Cc2ccccc2CC2(CCN(Cc3cccnc3)C2)C1 (stereo not given),6.3µM*
CCCn1ccnc1CN1CCCC12CCN(c1ccc(C(F)(F)F)cn1)CC2,11µM*
CC(C)OCCCNC(=O)C1Cn2cccc2C(=O)N1Cc1ccccc1 (stereo not given),9%
COCCN1C(=O)[C@H]2CN(Cc3ccccc3Cl)C[C@H]2C1=O,-3%
CCc1ccccc1Nc1nn2c(=O)c3ccc(C(=O)NC(C)c4ccccc4)cc3nc2s1 (stereo not given),1µM*
CCc1ccc2oc(C(=O)NCC(c3ccc(OC)cc3)N3CCCCC3)c(C)c2c1 (stereo not given),10µM*
Cc1ccc(NC(=O)Cn2c(-c3ccccc3)nc(C)cc2=O)cc1,i
O=C(CN1CC2CC(C1)[C@H]1CCCC(=O)N1C2)N1CCSCC1 (stereo not given in full),-1%
O=C(C1CC1)N1CCc2nc(-c3ccc(Cl)cc3)nc(-c3ccccc3)c2C1,i
O=C(c1ccc2c(c1)OCO2)N1CCCN(c2cc(-c3ccc(Cl)cc3)[nH]n2)CC1,i
O=C1CCN(C(=O)CCCc2ccccc2)CCCC(CO)CCN1 (stereo not given),9%
NC(=O)Cn1c(=O)n(CCCCCC(=O)NCc2ccc3c(c2)OCO3)c(=O)c2sccc21,-4%
CCc1ccc(OCC(=O)N(Cc2ccc(Cl)cc2)C2CCS(=O)(=O)C2)cc1 (stereo not given),-8%
Cc1noc(C)c1S(=O)(=O)N1CCC2(C1)C(=O)Nc1ccccc12 (stereo not given),16%
